# In article PMC11062922 (Nature Chemical Biology, 2023):
# Like-named read-outs stand apart in the source and are kept apart here.
# Columns and labels:
# Design in all cases: species or system human, MV4-11 + K-562 + COLO205 + SK-N-BE2 + OVCAR-8
# CSNK1E = settings: read-out: apparent Kd, n = 1
# ABL1 = settings: read-out: apparent Kd, n = 1
# EPHA2 = settings: read-out: apparent Kd, n = 1
# EPHB2 = settings: read-out: apparent Kd, n = 1
# EPHB4 = settings: read-out: apparent Kd, n = 1
# ROCK2 = settings: read-out: apparent Kd, compound concentrations: 100 nM and 1000 nM (sheet 'Samples'), n = 1
# SRC = settings: read-out: apparent Kd, n = 1
# YES1 = settings: read-out: apparent Kd, n = 1
# PTK6 = settings: read-out: apparent Kd, n = 1
# HCK = settings: read-out: apparent Kd, n = 1
# PHKG2 = settings: read-out: apparent Kd, n = 1
# PRKAA2 = settings: read-out: apparent Kd, n = 1
# PRKX = settings: read-out: apparent Kd, n = 1
# ADCK1 = settings: read-out: apparent Kd; compound concentrations: 100 nM and 1000 nM (sheet 'Samples'), CATDS: 5.0791005267813499E-3; n = 1
# CDK17 = settings: read-out: apparent Kd; compound concentrations: 100 nM and 1000 nM (sheet 'Samples'), CATDS: 5.1710144175889199E-3; n = 1
# CSNK1A1 = settings: read-out: apparent Kd; compound concentrations: 100 nM and 1000 nM (sheet 'Samples'), CATDS: 5.1324512690416697E-3; n = 1
# MAPK8 = settings: read-out: apparent Kd; compound concentrations: 100 nM and 1000 nM (sheet 'Samples'), CATDS: 3.9571355950897801E-3; n = 1
# RIOK2 = settings: read-out: apparent Kd; compound concentrations: 100 nM and 1000 nM (sheet 'Samples'), CATDS: 5.3875103826164002E-3; n = 1
# STK3 = settings: read-out: apparent Kd; compound concentrations: 100 nM and 1000 nM (sheet 'Samples'), CATDS: 4.2986396089691199E-3; n = 1
# [1] = compound concentrations:100 nM and 1000 nM (sheet 'Samples')
structure (smiles),measurement,setting,value
Cl.NCc1ccc(-c2nc(-c3ccc(Cl)c(O)c3)c(-c3ccncc3)[nH]2)cc1 [SB-476429-A],potency estimated from few doses,CSNK1E; [1],1380 nM
CN(c1ccc(NC(=O)Nc2cccc(Cl)c2)cc1)c1ccnc(N)n1.Cl [GW830707A],potency estimated from few doses,"ABL1; compound concentrations: 100 nM and 1000 nM (sheet 'Samples'), CATDS: 1.69612830125371E-2",90.3 nM
same,potency estimated from few doses,"EPHA2; compound concentrations: 100 nM and 1000 nM (sheet 'Samples'), CATDS: 2.1264502158694101E-2",44.8 nM
same,potency estimated from few doses,"EPHB2; compound concentrations: 100 nM and 1000 nM (sheet 'Samples'), CATDS: 3.95108410825031E-2",12.4 nM
same,potency estimated from few doses,"EPHB4; compound concentrations: 100 nM and 1000 nM (sheet 'Samples'), CATDS: 6.0687941062208699E-2",6.3 nM
same,potency estimated from few doses,ROCK2; CATDS: 3.3185939241444598E-2,16.9 nM
same,potency estimated from few doses,"SRC; compound concentrations: 100 nM and 1000 nM (sheet 'Samples'), CATDS: 2.2534153996718501E-2",38.6 nM
same,potency estimated from few doses,"YES1; compound concentrations: 100 nM and 1000 nM (sheet 'Samples'), CATDS: 2.3597692911318701E-2",34.5 nM
Cc1ccc(Nc2ccnc(Nc3ccc4c(c3)CS(=O)(=O)C4)n2)cc1O.Cl [GW579362A],potency estimated from few doses,"ABL1; compound concentrations: 100 nM and 1000 nM (sheet 'Samples'), CATDS: 2.9223994432995299E-2",1330 nM
same,potency estimated from few doses,"PTK6; compound concentrations: 100 nM and 1000 nM (sheet 'Samples'), CATDS: 3.01604654859133E-2",1200 nM
O=C1NC(=O)C(N2CCc3ccccc32)=C1c1ccccc1Cl [SB-373598],potency estimated from few doses,ABL1; [1],172 nM
same,potency estimated from few doses,EPHA2; [1],87.4 nM
same,potency estimated from few doses,EPHB2; [1],110 nM
same,potency estimated from few doses,EPHB4; [1],129 nM
same,potency estimated from few doses,HCK; [1],312 nM
same,potency estimated from few doses,PHKG2; [1],872 nM
same,potency estimated from few doses,PRKAA2; [1],694 nM
same,potency estimated from few doses,PRKX; [1],367 nM
same,potency estimated from few doses,PTK6; [1],606 nM
same,potency estimated from few doses,SRC; [1],134 nM
same,potency estimated from few doses,YES1; [1],128 nM
CCn1c(-c2nonc2N)nc2c(C#CC(C)(C)O)nc(CN3CCCC3)cc21 [GSK1000163A],potency estimated from few doses,"PRKX; compound concentrations: 100 nM and 1000 nM (sheet 'Samples'), CATDS: 0.25481287922850399",759 nM
Cl.Nc1c(C(=O)c2cccc(C#CCN3CCCCC3)c2)cnn1-c1ccc(F)cc1 [RO1154461-001],potency estimated from few doses,"ABL1; compound concentrations: 100 nM and 1000 nM (sheet 'Samples'), CATDS: 1.29854856136426E-2",806 nM
same,potency estimated from few doses,"EPHA2; compound concentrations: 100 nM and 1000 nM (sheet 'Samples'), CATDS: 1.6105152878217399E-2",472 nM
same,potency estimated from few doses,"EPHB2; compound concentrations: 100 nM and 1000 nM (sheet 'Samples'), CATDS: 2.8724117835498601E-2",156 nM
same,potency estimated from few doses,"EPHB4; compound concentrations: 100 nM and 1000 nM (sheet 'Samples'), CATDS: 3.5435159362778398E-2",111 nM
same,potency estimated from few doses,"HCK; compound concentrations: 100 nM and 1000 nM (sheet 'Samples'), CATDS: 1.18075673820272E-2",1060 nM
same,potency estimated from few doses,"PRKAA2; compound concentrations: 100 nM and 1000 nM (sheet 'Samples'), CATDS: 1.20335296051875E-2",1000 nM
same,potency estimated from few doses,"PTK6; compound concentrations: 100 nM and 1000 nM (sheet 'Samples'), CATDS: 1.35601917152245E-2",717 nM
same,potency estimated from few doses,"SRC; compound concentrations: 100 nM and 1000 nM (sheet 'Samples'), CATDS: 1.30987485498882E-2",787 nM
same,potency estimated from few doses,"YES1; compound concentrations: 100 nM and 1000 nM (sheet 'Samples'), CATDS: 1.4471532311659799E-2",608 nM
Cn1ncc2c(N)ncnc21 [SKF-18267],potency estimated from few doses,"ABL1; compound concentrations: 100 nM and 1000 nM (sheet 'Samples'), CATDS: 4.5890401321851898E-3",972 nM
same,potency estimated from few doses,ADCK1,789 nM
same,potency estimated from few doses,CDK17,762 nM
same,potency estimated from few doses,CSNK1A1,773 nM
same,potency estimated from few doses,"CSNK1E; compound concentrations: 100 nM and 1000 nM (sheet 'Samples'), CATDS: 4.2831601683339304E-3",1130 nM
same,potency estimated from few doses,"EPHA2; compound concentrations: 100 nM and 1000 nM (sheet 'Samples'), CATDS: 6.1597951567788304E-3",555 nM
same,potency estimated from few doses,"EPHB2; compound concentrations: 100 nM and 1000 nM (sheet 'Samples'), CATDS: 4.50420726302921E-3",1010 nM
same,potency estimated from few doses,"EPHB4; compound concentrations: 100 nM and 1000 nM (sheet 'Samples'), CATDS: 5.4338505062104699E-3",694 nM
same,potency estimated from few doses,"HCK; compound concentrations: 100 nM and 1000 nM (sheet 'Samples'), CATDS: 4.5358126876330496E-3",997 nM
same,potency estimated from few doses,MAPK8,1370 nM
same,potency estimated from few doses,"PHKG2; compound concentrations: 100 nM and 1000 nM (sheet 'Samples'), CATDS: 4.3394023432843602E-3",1100 nM
same,potency estimated from few doses,"PTK6; compound concentrations: 100 nM and 1000 nM (sheet 'Samples'), CATDS: 4.9971490936353098E-3",815 nM
same,potency estimated from few doses,RIOK2,705 nM
same,potency estimated from few doses,ROCK2; CATDS: 4.7820751865343299E-3,891 nM
same,potency estimated from few doses,"SRC; compound concentrations: 100 nM and 1000 nM (sheet 'Samples'), CATDS: 7.2051481672215003E-3",429 nM
same,potency estimated from few doses,STK3,1120 nM
same,potency estimated from few doses,"YES1; compound concentrations: 100 nM and 1000 nM (sheet 'Samples'), CATDS: 6.9300225951379104E-3",456 nM
